Bioassay records deposited in PubChem BioAssay by National Center for Advancing Translational Sciences (NCATS).
G9a block = G9a (human) methyltransferase inhibition | Q96KQ7 | 350,000 tested, 8.8% active | Potency, µM (doses to about 102 µM), without a hit: at the highest dose activity, negative = inhibition, most hits filed as inhibitors | AID 504332 | G9a H3K9 monomethylation, AlphaScreen, 2 h; further: on the % scale 0 is the no-effect control and ±100 the full control effect; nearly all actives have a fitted effect of over 75% in size
Target sequence (Q96KQ7 913-1193 limits assumed): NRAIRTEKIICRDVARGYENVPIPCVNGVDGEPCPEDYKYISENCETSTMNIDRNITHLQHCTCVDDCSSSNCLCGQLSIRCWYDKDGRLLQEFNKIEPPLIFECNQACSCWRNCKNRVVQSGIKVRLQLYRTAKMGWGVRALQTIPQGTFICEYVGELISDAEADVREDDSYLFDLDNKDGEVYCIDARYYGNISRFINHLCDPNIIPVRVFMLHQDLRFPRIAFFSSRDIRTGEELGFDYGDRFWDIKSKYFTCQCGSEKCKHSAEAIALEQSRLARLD
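Compounds were preincubated with 20 nM G9a for 15 min, after which biotinylated H3K9 peptide (500 nM) and SAM (20 uM) started a 2 h room-temperature reaction. Monomethylated product was quantified by antibody-based AlphaScreen chemiluminescence.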
BAZ2B block = blocks human BAZ2B; Q9UIF8; Potency, µM (highest dose often 114 µM), for the others: at the highest dose activity change, negative = inhibition, most hits filed as inhibitors; AlphaScreen BAZ2B-H3K14Ac peptide displacement; AID 504333; 360,000 tested, 4.4% active; further: on the % scale 0 is the no-effect control and ±100 the full control effect; nearly all actives have a fitted effect of over 60% in size
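AlphaScreen displacement: compounds (up to 110uM) incubated 30 min at room temperature with a preformed 50 nM BAZ2B/50 nM biotinylated H3K14Ac peptide complex in PBS pH 7.4 with Tween-20. Donor and acceptor beads at 10 ug/mL final added, 20 min light-protected before reading.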
HP1b binding inh = blocks HP1-beta chromodomain binding to methylated histone tails | AID 540317 | 390,000 tested, 0.56% active | P83916 | AlphaScreen HP1-beta / biotin-H3K9me3 peptide binding | Potency, µM (series often up to 114 µM), for the others: at the top dose activity change, negative = inhibition, usual class: inhibitors; further: nearly all actives have a fitted effect of over 70% in size
Target sequence (P83916 whole entry, looked up): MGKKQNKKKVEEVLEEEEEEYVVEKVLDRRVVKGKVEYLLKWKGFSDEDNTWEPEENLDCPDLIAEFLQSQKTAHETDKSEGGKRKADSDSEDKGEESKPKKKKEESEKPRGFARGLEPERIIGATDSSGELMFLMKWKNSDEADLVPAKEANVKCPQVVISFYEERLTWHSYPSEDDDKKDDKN
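AlphaScreen: HP1-beta (50 nM) preformed 30 min with biotin-H3(1-18)K9me3 peptide (50 nM) in PBS pH 7.4, 0.01% Tween-20. Compound added for 30 min at RT, then streptavidin donor/nickel chelate acceptor beads (10 ug/mL) for 30 min.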
JMJD2A Tudor inh = blocks the human JMJD2A Tudor domain | AlphaScreen JMJD2A-Tudor / H3K4me3 peptide binding | O75164 | Potency, µM (top dose mostly 114 µM), for the others: at the top dose activity change, negative = inhibition, usual class: inhibitors | 390,000 tested, 4.4% active | AID 504339; further: on the % scale 0 is the no-effect control and ±100 the full control effect; nearly all actives have a fitted effect of over 50% in size
GLS inhibitor = blocks human kidney-isoform glutaminase activity; Potency, µM (titrated, usually from 45.5 µM), inactives show at the highest dose activity change, negative = inhibition, actives largely listed as inhibitors; GLS enzymatic activity, qHTS titration; 410,000 tested, 0.21% active; O94925; further: on the % scale 0 is the no-effect control and ±100 the full control effect
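Coupled fluorescence readout: glutamate oxidase/HRP/Amplex Red detect glutamate formed by hKGA from L-glutamine (1 mM solution added). Buffer 45 mM KH2PO4 pH 8.2, 0.02% Tween-20; reads at t0 and 30 min RT.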
Active calls of the source: *; ? = inconclusive; . = not tested or not shown; ! = not confirmed by another sample; [ ] = dose if it differs, or a comment. Rows were chosen to be rich in hits. Some 10% of all compounds tested hit in one or more screens of this group. The call rests on the fitted dose curve; in most records, active means well fitted curve in the direction sought with a large enough effect; inconclusive means small, poorly fitted or top-dose-only effect, or another doubt; inactive means no such curve, though single readings can be large; an effect the other way counts as inactive or inconclusive. Potency means the concentration at half of the fitted maximal effect.

SMILES | G9a block | BAZ2B block | HP1b binding inh | JMJD2A Tudor inh | GLS inhibitor
N#CCCN(Cc1cccnc1)C(=S)NC(=O)c1ccc(S(=O)(=O)N2CCCC2)cc1 | 28µM* | -1% | 20% | -5% | 3%
Cc1cc(C)nc(SCCS(=O)(=O)Cc2ccccc2)n1 | -1%[12.7 µM] | 5% | 28% | -12% | 8%
COc1ccccc1Cc1c(C(C)(C)C)nc2c3ccccc3ccn12 | . | . | . | . | -7%
Cc1ccc(CN(C)C(=O)c2cc(COc3cccc(C(F)(F)F)c3)on2)o1 | 32µM* | -5% | 3% | -22% | -7%
Cc1ccc(C)c(NC(=O)CN(C)C(=O)C2CCCC2)c1 | ? | 17% | 30% | -18% | 0%
Cc1ccc(C2C(C(=O)c3ccco3)=C(O)C(=O)N2c2ncccn2)cc1 (stereo not drawn) | 10% | -36% | 13% | -12% | -18%
Cc1ccc(C(=O)c2cn(Cc3cc(C)ccc3C)c3nc(C)ccc3c2=O)cc1 | -33%[59 µM] | -12% | 1% | -28% | -3%
COc1cc(O)c(C(=O)/C=C/c2ccc(OC)c(O)c2)c(OC)c1 | -49%[2.33 µM] | . | . | . | .
CCCCC(=O)NC(c1ccccc1OC)c1ccc2cccnc2c1O (stereo not drawn) | 8% | ? | 51% | -19%[11.4 µM] | 9%
Clc1ccc(-c2nnc3sc(Cc4cccs4)nn23)cc1 | 35µM* | 7% | 26% | -22% | 7%
Nc1ccc(N2CCN(c3cccc(Cl)c3)CC2)cc1 | 4µM* | 35µM* | ? | 45µM* | 53%
COc1cccc(-n2cc(C(=O)Nc3ccccc3C(N)=O)c3ccccc3c2=O)c1 | -33%[59 µM] | -24% | -7% | -29% | -1%
CSc1sc(C)cc1C1C(C#N)=C(N)N(c2cccnc2)C2=C1C(=O)CC(C)(C)C2 (stereo not drawn) | ? | -5% | 40% | -7% | 1%
COc1ccc(-n2c(=S)[nH]c3cc(C(=O)NCc4ccccc4)ccc3c2=O)c(OC)c1 | 22µM* | 0% | 28% | -10% | -5%
CC(=O)c1ccc(NC(=O)c2cccc(NC(=O)N3CCSc4ncccc43)c2)cc1 | ? | -11% | 35% | 6% | 4%
Cc1ccc(C)c(NC(=S)/C(=C(\[O-])c2ccc(Cl)s2)[n+]2ccccc2)c1 | ? | 35µM* | -20% | ? | 3%
COc1cc(NS(=O)(=O)c2ccc(NC(=S)NC(=O)c3ccco3)cc2)ncn1 | 50µM* | -20% | 16% | -3% | 18%
CCc1nc(Nc2cccc(F)c2)c2oc3ccccc3c2n1 | 45µM* | ? | 10% | -10% | 2%
O=C(Cn1cc(C(F)(F)F)ccc1=O)Nc1ccccc1 | 11% | 6% | 11% | -9% | 1%
COC(=O)C1=CO[C@@H](O[C@@H]2O[C@H](CO)[C@@H](O)[C@H](O)[C@H]2O)C2C1CC(O)O[C@H]2C (stereo partly drawn) | . | . | 21% | -18% | 3%
COc1ccc(-c2nc3sc(CCNC(=O)c4cc(Cl)ccc4OC)c(C)n3n2)cc1 | -1%[59 µM] | -7% | 12% | -6% | -13%
CN1CCN(C(CNC(=O)c2c(F)cccc2F)c2ccc3c(c2)OCO3)CC1 (stereo not drawn) | 2%[59 µM] | -2% | 18%[57 µM] | -10% | 2%
c1nc(NCCCN2CCOCC2)c2cc(-c3ccc4c(c3)OCO4)ccc2n1 | . | . | . | -28% | .
CCCCNC(=S)N1CCN(CC)CC1 | . | 50µM* | ? | 45µM* | -5%
CN(c1ccccc1)S(=O)(=O)c1cccc(NC(=O)c2ccc(Cl)c([N+](=O)[O-])c2)c1 | . | . | -20% | ? | 12%
SMILES | G9a block | BAZ2B block | HP1b binding inh | JMJD2A Tudor inh | GLS inhibitor
Cc1cccc(C(C)C)c1NC(=O)Cc1ccc(S(=O)(=O)N2CCOCC2)s1 | 9%[2.33 µM] | 8% | 18% | -2% | 3%
Cc1ccc(CN2CCSCC2)c(C)c1 | 4.5µM* | ? | ? | -100% | 2%
COc1ccc(N2CCN(CC(=O)c3ccc(O)cc3O)CC2)cc1 | 71µM* | ? | -19%[57 µM] | ? | -7%
COc1cccc(NC(=S)Nc2ccc(O)cc2)c1 | 8.9µM* | ? | -20% | -20% | -3%
COc1ccc(-c2cc(-c3ccc(Cl)cc3)c(C#N)c(SCC(=O)O)n2)cc1 | ? | ? | ? | 79µM* | ?
COc1cc(NS(=O)(=O)c2cc3[nH]c(=O)[nH]c3cc2C)cc(OC)c1OC | 15%[59 µM] | 3% | 18%[57 µM] | -17% | 4%
COc1ccc(CNC(=O)CCc2c(C)nn(-c3ccc(N4CCCCC4)nn3)c2C)c(OC)c1 | 16%[59 µM] | -31% | -8% | 89µM* | -8%
CCc1cc(-c2n[nH]c(=S)n2-c2cccc(C)c2)cs1 | ? | -37% | -1% | 32µM* | ?
COc1cc(/C=N/NC(=O)c2ccoc2C)ccc1O | 50µM* | 8% | 24% | 3% | 23%
CC1=NOC(=O)/C1=C/c1ccc(O)c(Br)c1 | 45µM* | 56µM* | 2% | -23% | -13%
Cc1ccccc1OC1=NS(=O)(=O)c2ccccc21 | ? | -32% | 14% | ? | 0%
Cc1nc2ccccc2c(C)c1C(=O)c1ccccc1 | 50µM* | ? | 34% | -8%[11.4 µM] | -16%
CC(C)c1cccc(OCCN2CCCC2)c1 | 32µM* | ? | ? | 35µM* | 2%
C#CCOCCOCCOCCNc1nc(N2CCN(C(=O)[C@H](CCCCN)n3cc([C@@H](N)[C@H](C)CC)nn3)CC2)nc(N2CCN(C(=O)[C@H](CCCCN)n3cc([C@@H](N)CC(N)=O)nn3)CC2)n1 | . | . | 78% | -26% | -8%
COc1cc(C2CC(=O)Oc3c(C(CCN4CCCC(C)C4)c4ccc(N(C)C)cc4)c(OC)cc(OC)c32)cc(OC)c1OC (stereo not drawn) | ? | 35µM* | ? | 40µM* | 29%
CCCCCCOc1ccc(C(=N)N(CCCC)CCCC)c2ccccc12 | ? | . | . | . | -3%
CC(C)c1ccc(NC(=O)Nc2nc(C(N)c3ccccc3Cl)cs2)cc1 (stereo not drawn) | . | . | . | . | 2%
CCN1CCN(Cc2oc(CO)cc(=O)c2O)CC1 | 1.8µM* | 50µM* | 13% | 13µM* | 9%
COc1ccc(NC(=O)c2cc(C3CCCCN3C(=O)c3cc(OC)c(C)c(OC)c3)on2)c(C)c1 (stereo not drawn) | . | . | . | . | 8%
COc1ccc(-c2nc3oc4cc(OC)ccc4c(=O)c3c(=O)n2Cc2ccco2)cc1 | 25µM* | -6% | 6% | -14% | 0%
CN1CCCN(Cc2cccc3ccccc23)CC1 | . | 56µM* | ? | 25µM* | 19%
Cc1ccc2oc3c(c(=O)c2c1)C(c1ccccc1F)N(c1ccccn1)C3=O (stereo not drawn) | -5%[59 µM] | -1% | 16% | -6% | -3%
